These results are taken from article PMC11006913.

Common to all, as to assay: PBM; 200 nM protein, PBS
Common to all, as to conditions: dsDNA, one strand shown

For assay [1], the target named is HOXB9 (Homo sapiens, UniProt P17482 171-250, T197M).
The target in assay [2] is HOXC9 (Homo sapiens, UniProt P31274 178-260, K195R).
Assay [3] addresses HOXC10 (Homo sapiens, UniProt Q9NYD6 254-340).
For assay [4], the target named is HOXB9 (Homo sapiens, UniProt P17482 171-250).
Assay [5] deals with HOXC9 (Homo sapiens, UniProt P31274 178-260).
Assay [6] concerns the target HOXC9 (Homo sapiens, UniProt P31274 178-260, R193K).
For assay [7], the target named is HOXC10 (Homo sapiens, UniProt Q9NYD6 254-340, K271E).
In assay [8] the target is HOXB9 (Homo sapiens, UniProt P17482 171-250, R186Q).
In assay [9] the target is HOXC9 (Homo sapiens, UniProt P31274 178-260, R222W).
Assay [10] addresses HOXA2 (Homo sapiens, UniProt O43364 129-215, R185T).
Assay [11] has as its target HOXD13 (Homo sapiens, UniProt P35453 263-343, T313R).
The target in assay [12] is HOXA2 (Homo sapiens, UniProt O43364 129-215, R185K).
Assay [13] addresses HOXD13 (Homo sapiens, UniProt P35453 263-343).
The target in assay [14] is HOXD13 (Homo sapiens, UniProt P35453 263-343, T313A).
For assay [15], the target named is HOXA2 (Homo sapiens, UniProt O43364 129-215, Y150S).
Assay [16] has as its target HOXA2 (Homo sapiens, UniProt O43364 129-215).
In assay [17] the target is ALX3 (Homo sapiens, UniProt O95076 139-225, N203Q).
Assay [18] has as its target ALX3 (Homo sapiens, UniProt O95076 139-225).

Chain of HOXC9 (Homo sapiens, UniProt P31274 178-260, K195R) (P31274 178-260 K195R): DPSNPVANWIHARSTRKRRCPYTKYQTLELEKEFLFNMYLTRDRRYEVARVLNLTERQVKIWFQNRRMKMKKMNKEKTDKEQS
Chain of HOXC9 (Homo sapiens, UniProt P31274 178-260) (P31274 178-260): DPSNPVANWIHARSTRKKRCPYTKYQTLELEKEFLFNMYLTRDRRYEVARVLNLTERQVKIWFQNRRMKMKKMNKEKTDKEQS
Chain of HOXB9 (Homo sapiens, UniProt P17482 171-250, R186Q) (P17482 171-250 R186Q): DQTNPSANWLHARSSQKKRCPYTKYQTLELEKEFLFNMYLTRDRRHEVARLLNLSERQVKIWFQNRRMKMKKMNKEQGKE
Chain of HOXB9 (Homo sapiens, UniProt P17482 171-250, T197M) (P17482 171-250 T197M): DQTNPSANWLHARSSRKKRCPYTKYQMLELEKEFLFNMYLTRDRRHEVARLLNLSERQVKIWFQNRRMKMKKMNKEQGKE
Chain of HOXD13 (Homo sapiens, UniProt P35453 263-343, T313A) (P35453 263-343 T313A): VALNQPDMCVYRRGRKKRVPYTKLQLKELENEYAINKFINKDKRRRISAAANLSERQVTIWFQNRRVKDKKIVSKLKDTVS
Chain of HOXC10 (Homo sapiens, UniProt Q9NYD6 254-340, K271E) (Q9NYD6 254-340 K271E): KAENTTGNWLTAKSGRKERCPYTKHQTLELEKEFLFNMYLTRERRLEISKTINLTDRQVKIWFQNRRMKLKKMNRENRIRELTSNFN
Chain of HOXD13 (Homo sapiens, UniProt P35453 263-343) (P35453 263-343): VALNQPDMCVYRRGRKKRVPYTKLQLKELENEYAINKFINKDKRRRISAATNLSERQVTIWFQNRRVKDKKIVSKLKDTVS
Chain of HOXC9 (Homo sapiens, UniProt P31274 178-260, R193K) (P31274 178-260 R193K): as the sequence (P31274 178-260) above, with R16K counted along it
Chain of HOXB9 (Homo sapiens, UniProt P17482 171-250) (P17482 171-250): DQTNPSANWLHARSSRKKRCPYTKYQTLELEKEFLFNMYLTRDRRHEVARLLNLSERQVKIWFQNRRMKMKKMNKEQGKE
Chain of HOXD13 (Homo sapiens, UniProt P35453 263-343, T313R) (P35453 263-343 T313R): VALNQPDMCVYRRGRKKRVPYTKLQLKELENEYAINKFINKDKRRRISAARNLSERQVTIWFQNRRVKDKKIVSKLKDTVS
Chain of HOXC10 (Homo sapiens, UniProt Q9NYD6 254-340) (Q9NYD6 254-340): as the sequence (Q9NYD6 254-340 K271E) above, with E18K counted along it
Chain of HOXC9 (Homo sapiens, UniProt P31274 178-260, R222W) (P31274 178-260 R222W): as the sequence (P31274 178-260) above, with R45W counted along it
Chain of ALX3 (Homo sapiens, UniProt O95076 139-225, N203Q) (O95076 139-225 N203Q): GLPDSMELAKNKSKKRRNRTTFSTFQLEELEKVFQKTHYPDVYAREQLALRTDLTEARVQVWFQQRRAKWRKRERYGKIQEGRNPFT
Chain of HOXA2 (Homo sapiens, UniProt O43364 129-215) (O43364 129-215): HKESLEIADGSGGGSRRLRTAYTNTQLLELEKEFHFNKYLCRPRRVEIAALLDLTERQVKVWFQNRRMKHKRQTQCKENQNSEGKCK
Chain of HOXA2 (Homo sapiens, UniProt O43364 129-215, R185T) (O43364 129-215 R185T): as the sequence (O43364 129-215) above, with R57T counted along it
Chain of HOXA2 (Homo sapiens, UniProt O43364 129-215, Y150S) (O43364 129-215 Y150S): as the sequence (O43364 129-215) above, with Y22S counted along it
Chain of HOXA2 (Homo sapiens, UniProt O43364 129-215, R185K) (O43364 129-215 R185K): as the sequence (O43364 129-215) above, with R57K counted along it
Chain of ALX3 (Homo sapiens, UniProt O95076 139-225) (O95076 139-225): as the sequence (O95076 139-225 N203Q) above, with Q65N counted along it

As for CATTAAAC, the binding signal in [1] was 9.93 upbm affinity estimate (log intensity, higher = more binding, comparable within an allelic series); in assay [2], 12.5 upbm affinity estimate (log intensity, higher = more binding, comparable within an allelic series); in assay [3], 12.2 upbm affinity estimate (log intensity, higher = more binding, comparable within an allelic series); in assay [4], 11.8 upbm affinity estimate (log intensity, higher = more binding, comparable within an allelic series); in [5], 12.6 upbm affinity estimate (log intensity, higher = more binding, comparable within an allelic series); in assay [6], 12.6 upbm affinity estimate (log intensity, higher = more binding, comparable within an allelic series). In addition, the binding signal was 11.9 upbm affinity estimate (log intensity, higher = more binding, comparable within an allelic series) in assay [7]; 11.6 upbm affinity estimate (log intensity, higher = more binding, comparable within an allelic series) in assay [8]; 10.9 upbm affinity estimate (log intensity, higher = more binding, comparable within an allelic series) in assay [9].
As to CGCCACCG, the binding signal in assay [1] is 8.56 upbm affinity estimate (log intensity, higher = more binding, comparable within an allelic series); in assay [2] it was 9.67 upbm affinity estimate (log intensity, higher = more binding, comparable within an allelic series); in assay [10] it was 7.25 upbm affinity estimate (log intensity, higher = more binding, comparable within an allelic series); in assay [4] it was 8.3 upbm affinity estimate (log intensity, higher = more binding, comparable within an allelic series); in [5], 9.81 upbm affinity estimate (log intensity, higher = more binding, comparable within an allelic series); in [11], 9.57 upbm affinity estimate (log intensity, higher = more binding, comparable within an allelic series). Also, the binding signal in assay [6] was 9.64 upbm affinity estimate (log intensity, higher = more binding, comparable within an allelic series); in assay [12], 10.5 upbm affinity estimate (log intensity, higher = more binding, comparable within an allelic series); in [13], 9.56 upbm affinity estimate (log intensity, higher = more binding, comparable within an allelic series); in assay [14] it was 9.65 upbm affinity estimate (log intensity, higher = more binding, comparable within an allelic series); in [8], 8.46 upbm affinity estimate (log intensity, higher = more binding, comparable within an allelic series); in [9] it was 9.73 upbm affinity estimate (log intensity, higher = more binding, comparable within an allelic series). The binding signal is 10.7 upbm affinity estimate (log intensity, higher = more binding, comparable within an allelic series) in assay [15] and 7.41 upbm affinity estimate (log intensity, higher = more binding, comparable within an allelic series) in [16].
Regarding CTAATAAA, the binding signal in assay [1] is 9.76 upbm affinity estimate (log intensity, higher = more binding, comparable within an allelic series); in [2] it was 12.5 upbm affinity estimate (log intensity, higher = more binding, comparable within an allelic series); in assay [3], 12.5 upbm affinity estimate (log intensity, higher = more binding, comparable within an allelic series); in assay [4], 11.9 upbm affinity estimate (log intensity, higher = more binding, comparable within an allelic series); in [5] it was 12.7 upbm affinity estimate (log intensity, higher = more binding, comparable within an allelic series); in assay [11] it was 11.2 upbm affinity estimate (log intensity, higher = more binding, comparable within an allelic series). The binding signal in assay [6] was 12.6 upbm affinity estimate (log intensity, higher = more binding, comparable within an allelic series); in [13] it was 12.3 upbm affinity estimate (log intensity, higher = more binding, comparable within an allelic series); in assay [7], 11.9 upbm affinity estimate (log intensity, higher = more binding, comparable within an allelic series); in assay [14], 12.1 upbm affinity estimate (log intensity, higher = more binding, comparable within an allelic series); in assay [8], 11.6 upbm affinity estimate (log intensity, higher = more binding, comparable within an allelic series); in assay [9], 11.1 upbm affinity estimate (log intensity, higher = more binding, comparable within an allelic series).
In the case of GCCATAAA, the binding signal in [1] is 9.72 upbm affinity estimate (log intensity, higher = more binding, comparable within an allelic series); in [2] it was 12.7 upbm affinity estimate (log intensity, higher = more binding, comparable within an allelic series); in assay [3], 12.4 upbm affinity estimate (log intensity, higher = more binding, comparable within an allelic series); in assay [4], 12.2 upbm affinity estimate (log intensity, higher = more binding, comparable within an allelic series); in assay [5] it was 12.9 upbm affinity estimate (log intensity, higher = more binding, comparable within an allelic series); in [11], 10.7 upbm affinity estimate (log intensity, higher = more binding, comparable within an allelic series). Further, the binding signal in assay [6] is 12.9 upbm affinity estimate (log intensity, higher = more binding, comparable within an allelic series); in assay [13], 11.9 upbm affinity estimate (log intensity, higher = more binding, comparable within an allelic series); in [7], 11.8 upbm affinity estimate (log intensity, higher = more binding, comparable within an allelic series); in assay [14] it was 11.7 upbm affinity estimate (log intensity, higher = more binding, comparable within an allelic series); in assay [8] it was 11.9 upbm affinity estimate (log intensity, higher = more binding, comparable within an allelic series); in assay [9] it was 10.9 upbm affinity estimate (log intensity, higher = more binding, comparable within an allelic series).
Turning to CCATAAAA, the binding signal in [1] is 10 upbm affinity estimate (log intensity, higher = more binding, comparable within an allelic series); in assay [2] it was 13.3 upbm affinity estimate (log intensity, higher = more binding, comparable within an allelic series); in assay [3] it was 13 upbm affinity estimate (log intensity, higher = more binding, comparable within an allelic series); in assay [4], 12.8 upbm affinity estimate (log intensity, higher = more binding, comparable within an allelic series); in assay [5] it was 13.4 upbm affinity estimate (log intensity, higher = more binding, comparable within an allelic series); in assay [17], 8.22 upbm affinity estimate (log intensity, higher = more binding, comparable within an allelic series). Also, the binding signal in assay [11] was 11 upbm affinity estimate (log intensity, higher = more binding, comparable within an allelic series); in [6], 13.3 upbm affinity estimate (log intensity, higher = more binding, comparable within an allelic series); in assay [13] it was 12.3 upbm affinity estimate (log intensity, higher = more binding, comparable within an allelic series); in [7] it was 12.5 upbm affinity estimate (log intensity, higher = more binding, comparable within an allelic series); in assay [18], 8.99 upbm affinity estimate (log intensity, higher = more binding, comparable within an allelic series); in assay [14] it was 12 upbm affinity estimate (log intensity, higher = more binding, comparable within an allelic series). The binding signal was 12.5 upbm affinity estimate (log intensity, higher = more binding, comparable within an allelic series) in assay [8] and 11.6 upbm affinity estimate (log intensity, higher = more binding, comparable within an allelic series) in assay [9].
